High-throughput results from PubChem BioAssay.
Shown are actives, neighbours in structure and some others; about 2.7% of the full set was active somewhere.
A549 viability: kills or reduces viability of A549 cells in Nrf2 counter-screen; A549 ARE-Fluc cells, CellTiter-Fluor viability, 18-24 h; Potency, µM (series often up to 46 µM), for the others: top-dose activity change, negative = cytotoxicity, actives largely listed as inhibitors; actives 0.16% (n = 390,000); AID 504648; note: potency is the fitted concentration of half-maximal effect; % is set by controls: 0 for no effect and ±100 for the full control effect
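A549 ARE_Fluc cells in 5% FBS OPTI-MEM were exposed to compounds in concentration-response for 18-24 h at 37 deg C. Viability was read by CellTiter-Fluor fluorescence (Ex 405/Em 525) after 30 min, before the luciferase read.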
Nrf2 ARE act: Nrf2 pathway activation; AREc32 ARE-luciferase reporter (MCF7-derived line), luminescence, 24 h; Potency, µM (doses to about 46.1 µM), for the others: at the top dose activation, usual class: activators; actives 0.31% (n = 410,000); AID 624171; note: potency is the fitted concentration of half-maximal effect; % of control where 0% means no effect; nearly all actives have a fitted effect of over 65% in size
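Cells of the AREc32 ARE-luciferase line are plated in OPTI-MEM containing 5% FBS and left overnight at 37 deg C. Compounds are pinned in, incubation continues 24 hr, and firefly luciferase signal is then measured.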
ALOX12 inh: ALOX12 (human) lipoxygenase inhibition; actives 1.1% (n = 580,000); P18054; purified 12hLO, xylenol orange hydroperoxide absorbance; Potency, µM (series often up to 108 µM), inactives show at the highest dose activity change, negative = inhibition, usual class: inhibitors; note: potency is the fitted concentration of half-maximal effect; % is set by controls: 0 for no effect and ±100 for the full control effect
Target sequence (P18054 whole entry, looked up): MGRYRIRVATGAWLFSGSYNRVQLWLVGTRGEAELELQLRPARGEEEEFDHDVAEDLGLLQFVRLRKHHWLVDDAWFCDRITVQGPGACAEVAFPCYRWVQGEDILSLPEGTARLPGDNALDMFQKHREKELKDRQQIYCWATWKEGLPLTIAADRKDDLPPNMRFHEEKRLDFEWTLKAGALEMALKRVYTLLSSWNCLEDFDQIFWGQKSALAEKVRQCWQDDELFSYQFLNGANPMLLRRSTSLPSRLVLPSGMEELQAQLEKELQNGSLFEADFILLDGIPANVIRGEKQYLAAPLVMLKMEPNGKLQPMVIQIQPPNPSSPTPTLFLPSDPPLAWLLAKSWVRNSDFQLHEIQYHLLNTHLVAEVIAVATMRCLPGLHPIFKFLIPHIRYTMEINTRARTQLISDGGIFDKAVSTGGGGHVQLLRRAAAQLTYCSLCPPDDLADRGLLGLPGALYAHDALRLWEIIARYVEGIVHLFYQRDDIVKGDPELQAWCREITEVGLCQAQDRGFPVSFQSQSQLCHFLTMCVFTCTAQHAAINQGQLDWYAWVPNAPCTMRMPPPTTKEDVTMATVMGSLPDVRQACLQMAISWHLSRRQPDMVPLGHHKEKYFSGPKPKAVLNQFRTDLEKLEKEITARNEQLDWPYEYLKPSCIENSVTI
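Purified human 12hLO (150 nM final) in 25 mM Hepes, 0.01% Triton X-100, pH 7.0 was preincubated 15 min at room temperature with compound. Then 40 uM arachidonic acid was added, 30 min. Hydroperoxide was read by Fe-XO absorbance ratio 573/405 nm.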
Nrf2 inh: inhibitors of Nrf2 signaling | actives 2.1% (n = 360,000) | AID 504444 | A549 ARE-Fluc reporter, luciferase luminescence, 18-24 h | Potency, µM (doses to about 46 µM), without a hit: at the top dose activity change, negative = inhibition, usual class: inhibitors; note: potency is the fitted concentration of half-maximal effect; % is set by controls: 0 for no effect and ±100 for the full control effect; nearly all actives have a fitted effect of over 60% in size
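In this cell-based qHTS, ARE-driven firefly luciferase in A549 cells reports Nrf2 activity; the luminescent signal after BugLite lysis is the measured value, with a prior CellTiter-Fluor read for cell health.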
ERG Ets-DNA blk: inhibitors of human ERG Ets domain-DNA interaction | fluorescence polarization, His-ERG Ets domain / labelled DNA | Potency, µM (highest dose often 76.9 µM), inactives show at the top dose FP activity, negative = inhibition, usual class: inhibitors | actives 0.028% (n = 370,000) | AID 624246; active = well fitted inhibition curve with a large enough effect in the polarisation, with a control signal flat; inconclusive = small, poorly fitted or top-dose-only effect, or effect the other way, or a change in a side signal; inactive = no such curve, though single readings can be large or run the other way; the % refers to the polarisation;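 note: polarization taken with two DNA probes labelled with fluorescein and Texas red; potency is the fitted concentration of half-maximal effect; % of control where 0% means no effect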
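His-tagged ERG Ets domain (1 uM in the protein solution; 300mM KCl, 50mM Tris-HCl, 1mM EDTA, 1mM DTT, pH 7.5) received compound, then a probe mix of 5 nM fluorescein-DNA and 100nM Texas-615-DNA. Fluorescence polarization was read for both dyes.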
LDHA block: inhibitors of human lactate dehydrogenase A | activity change, % (values are at about 110 or 230 µM) | actives 0.15% (n = 480,000) | purified LDHA, NADH/diaphorase-resazurin fluorescence; stronger effect = lower value | P00338; in the data active = activity change below about -30%; inconclusive = mostly about -25% to -30%;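 note: plate controls were DMSO wells for no effect and wells without enzyme for full effect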
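LDH5 2 nM; NADH 0.06 mM, pyruvate 0.2 mM; 200 mM Tris pH 7.4, EDTA, Tween-20; 5 min RT. Detection: diaphorase 0.133 mg/mL + resazurin 37 µM, fluorescence ex540/em590 at 0 and 20 min; normalized to enzyme-free and DMSO wells.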
The depositor's hits bear a star; ? = inconclusive; · = not tested or not shown; [ ] = dose if it differs, or a comment. Unless noted, calls come from the whole dose curve; as a rule, active = well fitted curve in the direction sought with a large enough effect; inconclusive = small, poorly fitted or top-dose-only effect, or another doubt; inactive = no such curve, though single readings can be large; an effect the other way counts as inactive or inconclusive.

SMILES	A549 viability	Nrf2 ARE act	ALOX12 inh	Nrf2 inh	ERG Ets-DNA blk	LDHA block
S=C(NCCC(c1ccccc1)c1ccccc1)Nc1ccccc1	·	·	35µM*	·	·	-9
CC(Sc1n[nH]c(-c2ccccc2)n1)c1nc(C(C)(C)C)no1 (stereo not drawn)	·	·	-7%	·	·	2
CN(C)c1ccc(-c2nc3ccc(Cl)cn3c2Nc2ccc3c(c2)OCCO3)cc1	12%	4%	5.6µM*	?	-3%	6
COc1ccc(CNC(=O)c2csc(NC3CC3)n2)cc1	·	·	12%	·	·	-14
Cc1ccc(-c2c[nH]c(=S)n2-c2ccccc2F)cc1	3%	1%	35µM*	2%	1%	-3
COc1ccc(Nc2cnn(-c3nc4ccccc4s3)c(=O)c2Cl)cc1	-13%	10µM*	-5%	?	-12%	-1
CN(Cc1nc2ccccc2n1C(F)F)S(=O)(=O)c1c(F)cccc1F	·	·	?	·	·	-7
COc1ccccc1N(C(C)=O)C1=C(Cl)C(=O)c2ccccc2C1=O	·	?	14µM*	·	·	64
CCOC(=O)c1c(C)oc2ccc(N(C(=O)c3ccncc3)S(=O)(=O)c3ccc(F)cc3C)cc12	5%	0%	-19%	?	?	2
CC(C)(C)C(=O)COC(=O)c1cc(-c2cccs2)nc2ccccc12	·	·	?	·	·	0
Cc1cccc(OCC2(CNC3CCOCC3)C[C@@H](O)[C@@H](O)C2)n1 (stereo partly drawn)	·	·	25µM*	·	·	·
Cc1nc(-c2ccc(S(=O)(=O)N3CCN(CCc4ccccc4)CC3)s2)cs1	-7%	0%	0%	23µM*	0%	-6
CCCNc1nc(-c2ccc(S(=O)(=O)N3CCCCCC3)cc2)cs1	·	·	32µM*	·	·	-1
CCc1nc2ccccc2n1CCCCOc1ccccc1C	0%	2%	40µM*	?	-1%	3
CN(C)C=Nc1ncc2c3ccccc3n(CCN(C)C)c2c1C#N	-26%	0%	12%	?	2%	5
CC(=O)c1ccc(NC(=O)Cn2ccc3cc(Cl)ccc32)cc1	·	·	-15%	·	·	5
CCCS(=O)(=O)c1c(S(=O)(=O)CCC)c2c(N)cccn2c1C(=O)c1ccc(F)cc1	0%	0%	?	?	7%	10
COCCN(CCOC)Cc1cc(=O)oc2ccccc12	·	-1%	18µM*	·	·	-9
CC(=O)Nc1ccc(NC(=O)c2nccnc2C(=O)O)cn1	-6%	-1%	?	-3%	7%	1
Cc1c(C)n(-c2ccc(Cl)cc2)c2ncn(CC(=O)NC(C)c3ccccc3)c(=O)c12 (stereo not drawn)	·	·	25µM*	·	·	10
COc1ccc2nc(C)c(C(=O)Oc3ccc(C4SCCS4)cc3OC)cc2c1	·	·	?	·	·	11
S=c1[nH]c(-c2ccccc2)cs1	5%	4%	2µM*	-6%	2%	5
O=c1cc(CSc2nnnn2-c2ccccc2)c2ccc(O)cc2o1	·	·	?	·	·	-2
COc1ccccc1-c1cc(C(=O)O)c2ccc(C)c(C)c2n1	·	·	-22%	·	·	3
COC(=O)Cc1c(C)c2ccc(OCC(=O)OCc3ccccc3)c(C)c2oc1=O	·	·	24%	·	·	12
SMILES	A549 viability	Nrf2 ARE act	ALOX12 inh	Nrf2 inh	ERG Ets-DNA blk	LDHA block
Cc1ccc(NC(=O)CNc2cccc(Br)c2)cc1S(=O)(=O)N1CCOCC1	?	0%	466%	21µM*	4%	-1
CCN(C[C@H]1N[C@@](Cc2ccccc2)(C(=O)OC)[C@H]2C(=O)N(Cc3ccccc3)C(=O)[C@@H]12)C(=O)C1CCCCC1	?	0%	2%	15µM*	-8%	-3
CC1CCC(C(C)[C@H]2CCC3C4CC(=O)C5C[C@@H](O)CC[C@]5(C)C4CC[C@@]32C)=NC1 (stereo partly drawn)	·	·	-28%	·	·	·
CCn1cc(C(=O)NCc2ccco2)c(=O)c2cc(S(=O)(=O)N3CCCCCC3)ccc21	-9%	-1%	?	?	4%	-1
CCCSc1ncc(Cl)c(C(=O)N(Cc2ccc(Cl)cc2)Cc2ccco2)n1	-5%	5%	-17%	21µM*	-11%	-5
CC(=O)Oc1cc2c(c3ccccc13)CCC2=O	0%	13µM*	-3%	-1%	3%	-7
Cc1ccc(NNC2CC(=O)N(c3cccc(Cl)c3)C2=O)cc1 (stereo not drawn)	0%	22%	20µM*	25%	-9%	-2
COc1cc(OC)cc(-c2nnc(NC(=O)CCS(=O)(=O)c3ccccc3)o2)c1	-4%	9%	-24%	-5%	-13%	-7
Fc1ccc(-c2csc3[n+]2CCS3)cc1	-22%	-1%	-8%	16µM*	0%	-16
CCNCC(=O)OCC	·	·	?	·	·	-4
O=C(NCC1CCCO1)c1cc(-c2ccco2)nc2ccccc12 (stereo not drawn)	-3%	11µM*	?	2%	-7%	-4
COc1cc(CCC(=O)Nc2ccc(C)c(S(=O)(=O)N(C)C)c2)cc(OC)c1OC	-14%	2%	-10%	23µM*	7%	-1
COc1ccc2cc(CN(C)C(=O)CNC(=O)c3ccc(Cl)c(Cl)c3)ccc2c1	·	·	?	·	·	4
Cc1c(O)ccc2c(CN3CCN(c4ccccc4)CC3)cc(=O)oc12	·	·	23%	·	·	7
CCOC(=O)c1c(NC(=O)Cn2nnc(-c3ccc(Cl)cc3)n2)sc(CC)c1C	25%	0%	0%	-6%	12%	-2
COc1ccccc1NC(=O)CCS(=O)(=O)c1cc2c3c(c1)CCN3C(=O)CC2	-1%	0%	?	?	-6%	-3
S=C(NN=C1CCCCCC1)NC1CCCCC1	·	·	?	·	·	1
O=C(NC(=S)NC1CCCCC1)c1ccccc1	12%	4%	35µM*	?	-2%	4
Oc1ccc(/C=C/c2ccc3ccccc3n2)cc1	-8%	0%	?	11%	8%	-2
CCCC(=O)NNc1cc(=O)c2c(=O)n(C)c(=O)n(C)c2[nH]1	-6%	0%	16µM*	-23%	4%	1
O=c1cc(-c2ccc([N+](=O)[O-])cc2)nc2cc(-c3ccc(F)cc3)[nH]n12	-1%	0%	20µM*	-18%	8%	9
COc1ccc(/C=C2/C(=O)N(C)C(=S)N2C)cc1	·	·	?	·	·	5
